About 7,900 targets were measured; listed, in parts, are those with a hit and a random draw of the rest. About 0.6% of all pairs of compound and target were hits.
Tests used:
Assay in all cases: log2 fold change, soluble protein after heating vs DMSO (PISA); higher = thermal stabilisation; K562 cells, 10 uM, 30 min; active = over 0.2 and 3.5 SD of the protein, either way, in both replicates (recomputed)
AAGAB = AAGAB (UniProt Q6PD74)
Outline: (§1)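 K562 cells at 2×10^6 cells/mL were treated for 30 min with 10 μM compound, and aliquots were heated for 3 min over 48°C-58°C before pooling. Extraction used PBS with 0.5% NP-40 at 4°C, and soluble protein was the supernatant after 21,000xg for 90 min, measured by TMTpro 16plex LC-MS/MS with channel sums equalised. Thermal stability values, relative to control samples and from duplicates, are log2 fold changes.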

AAK1 [1] = molecular target: AAK1 (UniProt A0A096LP25)
Outline: as §1

AAK1 [2] = molecular target: AAK1 (UniProt Q2M2I8)
Sequence of AAK1 (UniProt Q2M2I8) (Q2M2I8 whole entry, looked up): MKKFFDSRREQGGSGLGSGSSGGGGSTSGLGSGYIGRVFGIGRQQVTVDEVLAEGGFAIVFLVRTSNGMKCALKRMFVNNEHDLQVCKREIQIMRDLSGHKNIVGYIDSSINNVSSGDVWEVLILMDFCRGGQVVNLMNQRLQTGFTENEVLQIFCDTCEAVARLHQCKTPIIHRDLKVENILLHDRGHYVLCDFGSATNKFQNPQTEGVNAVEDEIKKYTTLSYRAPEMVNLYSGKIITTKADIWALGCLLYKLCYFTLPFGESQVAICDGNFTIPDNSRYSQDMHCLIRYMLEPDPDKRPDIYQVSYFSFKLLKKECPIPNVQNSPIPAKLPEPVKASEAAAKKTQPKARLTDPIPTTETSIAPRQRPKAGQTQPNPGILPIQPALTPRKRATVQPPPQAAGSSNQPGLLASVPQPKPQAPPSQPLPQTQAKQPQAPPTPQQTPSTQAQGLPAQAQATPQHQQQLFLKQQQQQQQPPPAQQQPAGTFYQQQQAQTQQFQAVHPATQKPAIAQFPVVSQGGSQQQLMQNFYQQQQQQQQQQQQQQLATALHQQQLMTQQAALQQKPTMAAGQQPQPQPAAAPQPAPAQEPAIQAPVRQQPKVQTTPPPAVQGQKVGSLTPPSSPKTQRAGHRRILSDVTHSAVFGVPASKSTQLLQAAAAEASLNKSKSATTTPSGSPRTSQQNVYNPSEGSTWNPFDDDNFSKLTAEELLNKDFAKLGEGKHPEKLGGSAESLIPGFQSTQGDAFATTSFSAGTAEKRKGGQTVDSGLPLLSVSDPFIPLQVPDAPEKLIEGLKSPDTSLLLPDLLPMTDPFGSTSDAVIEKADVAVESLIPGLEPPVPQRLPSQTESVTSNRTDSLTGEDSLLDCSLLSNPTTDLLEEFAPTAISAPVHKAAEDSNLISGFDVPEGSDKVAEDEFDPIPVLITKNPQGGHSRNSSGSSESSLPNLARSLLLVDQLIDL
Outline: as §1

Measured: log2 fold change

Sequence of AAGAB (Q6PD74 whole entry, looked up): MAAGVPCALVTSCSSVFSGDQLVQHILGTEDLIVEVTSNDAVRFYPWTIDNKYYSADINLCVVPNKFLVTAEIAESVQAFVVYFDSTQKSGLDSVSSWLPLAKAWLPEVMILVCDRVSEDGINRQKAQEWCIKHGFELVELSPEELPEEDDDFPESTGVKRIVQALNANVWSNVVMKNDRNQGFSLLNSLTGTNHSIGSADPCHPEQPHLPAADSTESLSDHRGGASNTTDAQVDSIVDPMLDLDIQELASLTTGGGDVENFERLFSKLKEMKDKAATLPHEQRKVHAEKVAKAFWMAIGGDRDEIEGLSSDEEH

Cc1ccccc1-n1c(Cn2cnc3c(N)ncnc32)nc2cccc(C)c2c1=O
inactive: AAGAB 0.198 | AAK1 [1] -0.046 | AAK1 [2] 0.083

O=C(N[C@@H](COc1ccc2[nH]c(=O)[nH]c2c1)c1ccccc1)c1cccn(Cc2ccc(F)c(F)c2)c1=O
inactive: AAGAB -0.025 | AAK1 [1] -0.056 | AAK1 [2] 0.02

c1ccc([C@@H]2C[C@H]2NC2CCNCC2)cc1
inactive: AAGAB 0.038 | AAK1 [1] 0.072 | AAK1 [2] -0.017

Cc1sc2c(c1C)C(c1ccc(Cl)cc1)=N[C@@H](CC(N)=O)c1nnc(C)n1-2
inactive: AAGAB 0.044 | AAK1 [1] -0.041 | AAK1 [2] 0.039

Cc1sc2c(c1C)C(c1ccc(Cl)cc1)=N[C@@H](CC(=O)OC(C)(C)C)c1nnc(C)n1-2
inactive: AAGAB -0.03 | AAK1 [1] -0.024 | AAK1 [2] -0.217

— the supplement of paper PMC10849652
